The values below come from PubChem BioAssay (NCATS).

Records with an inconclusive call do not appear. Activity calls are given as the source filed them. Calls follow the shape of the dose curve; as a rule, active = well fitted cell-killing curve with a large enough effect; inconclusive = small, poorly fitted or top-dose-only effect, or effect the other way; inactive = no such curve, though single readings can be large or run the other way.
Potency is read from the fitted curve at half-maximal effect.

The test can be described thus: Quantitative High-Throughput drug screen in 47 multiple myeloma cell lines against the NCATS MIPE library collection: OCIMY7_PLB cell viability assay (AID 1918987). Also: nearly all actives have a fitted effect of over 65% in size. The settings on record: OCI-MY7 myeloma viability, CellTiter-Glo ATP, 48 h; series mostly up to 45.8 µM. The source says: PI: Beverly A. Mock Ph.D.
Laboratory of Cancer Biology and Genetics,
Center for Cancer Research, National Cancer Institute,
National Institute of Health, Bethesda, Maryland
Drug resistance and disease progression are common in multiple myeloma (MM) patients, underscoring the need for new therapeutic combinations. […] We hypothesized that effective combinations would reduce MYC expression and enhance p16 activity. […] These preclinical data identify potentially useful drug combinations for evaluation in drug-resistant MM and reveal potential mechanisms of combined drug sensitivity.
Described herein is the primary MIPE qHTS used to cherrypick compounds. Validated compounds were then further tested for potential synergistic activiy.
[1] Peat TJ, Gaikwad SM, Dubois W, Gyabaah-Kessie N, Zhang S, Gorjifard S, Phyo Z, Andres M, Hughitt VK, Simpson RM, Miller MA, Girvin AT, Taylor A, Williams D, D'Antonio N, Zhang Y, Rajagopalan A, Flietner E, Wilson K, Zhang X, Shinn P, Klumpp-Thomas C, McKnight C, Itkin Z, Chen L, Kazandijian D, Zhang J, Michalowski AM, Simmons JK, Keats J, Thomas CJ, Mock BA. Drug combinations identified by high-throughput screening promote cell cycle transition and upregulate Smad pathways in myeloma. Cancer Lett. 2023 Aug 1;568:216284. doi: 10.1016/j.canlet.2023.216284. Epub 2023 Jun 24. PMID: 37356470; PMCID: PMC10408729.
SEQUENCE No. (e.g., 1, 2, 3, etc.); […] (e.g., Cells, Incubation, Reagent, etc.); VALUE and DESCRIPTION.
1; Cells; 5 uL; white, solid bottom 1536-well Greiner assay plate.
2; Compounds; 23 nL; Kalypsis pin tool (Wako USA) equipped with a 1536-well pin head to transfer to the assay plates.
3; Incubation; 48 hours; 37C incubation.
4; Reagent;5uL; CellTiter Glo (Promega).
5; Detector; 425V; Luminescence; Viewlux PerkinElmer.
NOTES (numbers refer to Sequence numbers above)
1. The cell-based screening methods employed in this study were like those previously published. Briefly, the corresponding myeloma cell lines were screened in 1,536-well plates with 500 cells, 5-uL per well for inhibition of cell viability (assessed by measuring ATP levels with CellTiterGlo).
2. NCATS MIPE 4.0 library of approved and investigational drugs were added using the Kalypsis pin tool. Wells treated with DMSO only for 100% viability and media only for 0% viability were used as controls.
3. The assay plates were covered and incubated for 48 hours in a 37C, 5% CO2 incubator with controlled humidity.
4. After 48 hours, CellTilter-GloTM luminescent substrate mix (Promega) reagent was added to the assay plate and plates we incubated for 5 min at room temperature.
5. Signal was measured as median relative luminescence units on a ViewLux (PerkinElmer) multiplate reader.
[1] Heske CM, Davis MI, Baumgart JT, Wilson K, Gormally MV, Chen L, Zhang X, Ceribelli M, Duveau DY, Guha R, Ferrer M, Arnaldez FI, Ji J, Tran HL, Zhang Y, Mendoza A, Helman LJ, Thomas CJ. Matrix Screen Identifies Synergistic Combination of PARP Inhibitors and Nicotinamide Phosphoribosyltransferase (NAMPT) Inhibitors in Ewing Sarcoma. Clin Cancer Res. 2017 Dec 1;23(23):7301-7311. doi: 10.1158/1078-0432.CCR-17-1121. Epub 2017 Sep 12. PMID: 28899971; PMCID: PMC6636827.
For `CN(C)CCC=C1c2ccccc2C=Cc2ccccc21`, the Potency is 14.8 µM (active).

With `CN(C)C(=N)N=C(N)N`, the Potency result is “inactive”.

For the compound `CC(C)Cc1ccc(C(C)C(=O)O)cc1` (stereo not given), the Potency entry was “inactive”.

For `NC(=O)NO`, the Potency was 0.132 µM (active).

As for `COc1ccc2c(c1)c(CC(=O)O)c(C)n2C(=O)c1ccc(Cl)cc1`, the Potency is 13.2 µM (active).

As to `Cn1ccc2cc3c(cc21)CCN3C(=O)Nc1cccnc1`, the Potency is 20.9 µM (active).

On to `CCN1CCCC1CNC(=O)c1cc(S(=O)(=O)CC)c(N)cc1OC` (stereo not given), for which the Potency result was “inactive”.

For the compound `NC12CC3CC(CC(C3)C1)C2`, the Potency result was “inactive”.

As to `Clc1ccc(C(c2ccccc2Cl)C(Cl)Cl)cc1` (stereo not given), the Potency is 18.7 µM (active).

Turning to `CN(C)CCOC(c1ccccc1)c1ccccc1`, the Potency is 18.7 µM (active).

`Nc1c2c(nc3ccccc13)CCCC2`: the Potency entry is “inactive”.

On to `COc1cc2nc(N3CCN(C(=O)C4COc5ccccc5O4)CC3)nc(N)c2cc1OC` (stereo not given), for which the Potency is 18.7 µM (active).

As to `CN(CCOc1ccc(NS(C)(=O)=O)cc1)CCc1ccc(NS(C)(=O)=O)cc1`, the Potency entry is “inactive”.

With `O=c1c(O)c(-c2ccc(O)c(O)c2)oc2cc(O)cc(O)c12`, the Potency is 11.8 µM (active).

With `CCC1(c2ccccc2)C(=O)NCNC1=O`, the Potency was 3.32 µM (active).

As to `Cn1cnc2c1c(=O)[nH]c(=O)n2C`, the Potency was 5.9 µM (active).

Consider `CC(C)(Oc1ccc(C2CC2(Cl)Cl)cc1)C(=O)O` (stereo not given), for which the Potency result is “inactive”.

For `COc1nc(C)nc(Cl)c1NC1=NCCN1`, the Potency was 18.7 µM (active).

For `Cc1cc(C(C)(C)C)cc(C)c1CC1=NCCN1`, the Potency result is “inactive”.

For `CN(C)C(=O)C(CCN1CCC(O)(c2ccc(Cl)cc2)CC1)(c1ccccc1)c1ccccc1`, the Potency is 20.9 µM (active).

Take `O=C(c1ccc(F)cc1)C1CCN(CCn2c(=O)[nH]c3ccccc3c2=O)CC1`: the Potency entry was “inactive”.

On to `N[C@@H](Cc1c[nH]c2ccc(O)cc12)C(=O)O`, for which the Potency result is “inactive”.

As to `Fc1ccc([C@@H]2CCNC[C@H]2COc2ccc3c(c2)OCO3)cc1`, the Potency result was “inactive”.

With `CCC1(C)CC(=O)NC1=O` (stereo not given), the Potency result was “inactive”.

In the case of `CN(C)CCCN1c2ccccc2CCc2ccc(Cl)cc21`, the Potency is 0.187 µM (active).

In the case of `CN1CCN2c3ccccc3Cc3ccccc3C2C1` (stereo not given), the Potency was 18.7 µM (active).

Take `CN1C2CCC1CC(OC(=O)C(CO)c1ccccc1)C2` (stereo not given): the Potency result was “inactive”.

Turning to `CC[C@@]1(O)C(=O)OCc2c1cc1n(c2=O)Cc2cc3c(CN(C)C)c(O)ccc3nc2-1`, the Potency is 0.148 µM (active).

On to `CC12CC3CC(C)(C1)CC(N)(C3)C2`, for which the Potency is 23.5 µM (active).

Regarding `CC(C(=O)O)c1cccc(C(=O)c2ccccc2)c1` (stereo not given), the Potency entry is “inactive”.

With `Cc1cn([C@H]2C[C@H](N=[N+]=[N-])[C@@H](CO)O2)c(=O)[nH]c1=O`, the Potency was 16.6 µM (active).

Take `CC(CCc1ccc(O)cc1)NCCc1ccc(O)c(O)c1` (stereo not given): the Potency was 16.6 µM (active).

For the compound `CC(C)C(=O)Nc1ccc([N+](=O)[O-])c(C(F)(F)F)c1`, the Potency was 2.96 µM (active).

For the compound `CN1CCN(CCCN2c3ccccc3Sc3ccc(Cl)cc32)CC1`, the Potency was 26.4 µM (active).

For `CC#C[C@]1(O)CC[C@H]2[C@@H]3CCC4=CC(=O)CCC4=C3[C@@H](c3ccc(N(C)C)cc3)C[C@@]21C`, the Potency is 1.18 µM (active).

As for `COc1ccc2[nH]cc(CCNC(C)=O)c2c1`, the Potency result is “inactive”.

Consider `Nc1ccn([C@H]2CC[C@@H](CO)O2)c(=O)n1`, for which the Potency was 13.2 µM (active).

For `Cc1ccc(-c2cc(C(F)(F)F)nn2-c2ccc(S(N)(=O)=O)cc2)cc1`, the Potency was 20.9 µM (active).

Turning to `Clc1ccc2nsnc2c1NC1=NCCN1`, the Potency entry was “inactive”.

For `CN1CCN(C2=Nc3cc(Cl)ccc3Nc3ccccc32)CC1`, the Potency result was “inactive”.
